Data on 22 sequences can be found in the supplement of paper PMC6555819.

For this test, the system named is RARb homodimer (NR concentration 270 nM). As to the kind of experiment: PBM binding z-score (relative to random genomic background probes); higher = stronger binding; sequences stand for … in GC…GCGATTGACAGCGTAGAATGAAGG
An outline of the steps:
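Ligand-free nuclear receptor dimers were bound for 1 h to custom Agilent 4×180K protein-binding microarrays. Detection used antibodies against each partner (one per run). Binding z-scores rest on regression-normalized fluorescence, with random background probes as the reference.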
Sequence CCTCCTGGGCCACGAAAGGTCATTGATTCAGTGA returned a PBM binding z-score of 4.56. On to CCTTACGGGTCACAAGGTTATAGCACGACGAGCG, for which the PBM binding z-score came out at 3.71. The value for GCTGCTAAGTCAACTGATGGTCAGCTAAAGCTCG was 0.11. Sequence CCGACTGGGGCAAAGGGTACCATACTCAGTACGA registered a PBM binding z-score of 0.849. CCTAGTTGGTCTAGGTCACACACGCTATAGGTAC showed a PBM binding z-score of 3. Then ATCTCTAGTTAACAAGTTCAGTGAAAGAGAGGAC, with 1.64. ATTCAAAGTTCACTAGGTAACGTAAGATTCAGCT displayed a PBM binding z-score of 3.66.

Turning to ACAGACAGATGATGAAGGTAACTCAGGCTATCAT, the PBM binding z-score is 0.176. TCTTGTTGATCAACAGGAGGTTAAGAAAGATCGA yielded a PBM binding z-score of 0.286. With ACTAGTTGGTCAGCTGAGGTCAGACACAATTCGG, the PBM binding z-score is 3.88.

ACTATTAGTTAAGACGAGGGCAACCGATAGGTTG gave a PBM binding z-score of 1.34. Then TCTGCTAGGTCAAGGATGGTCAGCTAATCTGCTA, with 3.49; and TAGCTTAGGTCATGGGCCAGTATACCACGCGAAC, with 3.13. Consider CCTTACGGGCCACTCCAGGTTATAGCATCGGAGT, for which the PBM binding z-score is 0.457. The value for TCATATAGGTAAACAGGTCAAAGTCCGTAAGTTA was 2.99; that for AGTCAAACTTCATCTAGGTAACGTAAGATATGCT was -0.47. Then ATCTCTAGGCAAAGTTCAGTGAAAGATCGATAGA, with 2.14. In the case of ATGTCTAGGTAAAAGTTCAGTGAATCCCGAGGAT, the PBM binding z-score worked out at 2.32.

TCTATTAGTTAAAGGGCAACCGACGAGTCCGTTT returned a PBM binding z-score of 2.17. The value for CCTACTGGTCCACGAAAGGTCATTGATTCAGTGA was 4.62; that for ACTCGGAGGACAAAGGTCAGAGTTACGCCAGTGA was 4.32. For CCGAGTAGGTTATGTGGCATTCAGGCAACGGTGA, the PBM binding z-score stood at 0.908.
